Experimental data reported in PubChem BioAssay (NCI).
This is part of a sample that, as a whole, favours compounds with a hit. Of some 79,000 tested, about 15% had one in any assay. The source made the active and inactive calls. Cut-off read from the data, not from the text of the source: active = growth inhibition above about 70%; inactive = the rest.

Columns and labels:
[1] = NCI Yeast Anticancer Drug Screen. Data for the rad52 strain (AID 147);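 note: 0% = growth of vehicle-treated control cultures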; details: S. cerevisiae rad52 mutant growth inhibition, hits give high values
Summary of the method: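 Screen used a yeast mutant impaired in DNA repair. After compound exposure, growth was measured. Values reflect inhibition compared with vehicle-treated cells.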

[2] = NCI Yeast Anticancer Drug Screen. Data for the wt1 strain (AID 149);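 note: 0% = growth of vehicle-treated wt1 cultures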; details: S. cerevisiae wt1 strain (SPY 50644) growth inhibition, hits give high values
Summary of the method: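 Compounds are added to wt1 yeast cultures. Growth is then measured. Inhibition is expressed relative to vehicle-treated controls.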

[3] = NCI Yeast Anticancer Drug Screen. Data for the rad50EPP+ strain (AID 151);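 note: 0% = growth of vehicle-treated control cultures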; details: S. cerevisiae rad50 mutant strain, hits give high values
Summary of the method: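 Exposing the rad50EPP+ strain to each compound, growth was compared with vehicle-only cultures to give inhibition.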

[4] = NCI Yeast Anticancer Drug Screen. Data for the rad50 strain (AID 155);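 note: 0% = growth of vehicle-only cultures of the same strain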; details: S. cerevisiae rad50 strain growth inhibition, hits give high values
Summary of the method: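 Inhibition values express reduced yeast growth in compound-treated cultures relative to vehicle-treated controls.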

[5] = NCI Yeast Anticancer Drug Screen. Data for the mec2-1 strain (AID 157); details: S. cerevisiae mec2-1 strain, hits give high values
Summary of the method: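 Readout is yeast growth inhibition, normalised to vehicle-treated controls, in the mec2-1 strain exposed to compound.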

[6] = NCI Yeast Anticancer Drug Screen. Data for the rad14 strain (AID 159);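 note: 0% = growth of vehicle-treated control cultures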; details: S. cerevisiae rad14 strain growth inhibition, hits give high values
Summary of the method: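 A mutant yeast strain defective in DNA damage repair is treated with compound; inhibition of its growth is scored against untreated, vehicle-exposed cultures.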

[7] = NCI Yeast Anticancer Drug Screen. Data for the sgs1 mgt1 strain (AID 161);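 note: 0% = growth of cultures given vehicle only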; details: S. cerevisiae sgs1 mgt1 strain, hits give high values
Summary of the method: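 Yeast cells carrying a defined DNA-repair defect were exposed to test compounds. Growth inhibition was measured relative to vehicle-treated controls.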

[8] = NCI Yeast Anticancer Drug Screen. Data for the CLN2oe strain (AID 163);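 note: 0% = growth of vehicle-only control cultures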; details: S. cerevisiae CLN2oe strain, hits give high values
Summary of the method: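 Values reflect how much compound exposure reduced yeast growth, referenced to vehicle-exposed cells. Assay organism is a strain with a defined genetic change affecting cell-cycle control.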

[9] = NCI Yeast Anticancer Drug Screen. Data for the cln2 rad14 strain (AID 165);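 note: 0% = growth equal to vehicle treated cultures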; details: S. cerevisiae cln2 rad14 strain, hits give high values
Summary of the method: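 Relative to vehicle controls, growth inhibition of compound-treated cln2 rad14 yeast was recorded.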

[10] = NCI Yeast Anticancer Drug Screen. Data for the bub3 strain (AID 167); details: S. cerevisiae bub3 mutant strain, hits give high values
Summary of the method: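 Steps: expose the mutant yeast strain to compound; grow alongside vehicle-treated cultures; measure growth; express inhibition against the vehicle cultures.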

[11] = NCI Yeast Anticancer Drug Screen. Data for the wt2 strain (AID 169);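 note: 0% = growth of vehicle-treated yeast cultures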; details: S. cerevisiae wt2 strain growth inhibition, hits give high values
Summary of the method: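 Values express reduction in yeast growth under compound treatment, referenced to vehicle-treated cells.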

[12] = NCI Yeast Anticancer Drug Screen. Data for the mlh1 strain (AID 171);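 note: 0% = growth of vehicle-treated control cultures of the same strain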; details: S. cerevisiae mlh1 strain growth inhibition, hits give high values
Summary of the method: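 Steps: expose the defined-mutant yeast strain to compound; expose a parallel culture to vehicle; measure growth; express compound effect as inhibition relative to the vehicle culture.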

[13] = NCI Yeast Anticancer Drug Screen. Data for the sgs1 strain (AID 173);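 note: 0% = growth of vehicle-only control cultures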; details: S. cerevisiae sgs1 mutant, hits give high values
Summary of the method: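 Treat defined-mutant yeast with compound; measure growth; calculate inhibition relative to vehicle-treated cells.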

[14] = NCI Yeast Anticancer Drug Screen. Data for the mlh1 rad18 strain (AID 175); details: S. cerevisiae mlh1 rad18 strain growth inhibition, hits give high values
Summary of the method: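 Test agents were incubated with a yeast strain of defined genotype (DNA damage repair defect). Inhibition of growth was derived by comparison with vehicle-exposed cultures.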

[15] = NCI Yeast Anticancer Drug Screen. Data for the rad18 strain (AID 177); details: S. cerevisiae rad18 mutant growth inhibition, hits give high values
Summary of the method: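 A genetically defined yeast mutant impaired in DNA damage repair was treated with test compounds, then its growth was measured against cultures receiving vehicle alone.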

[16] = at 5.0 µM (retest, dose inferred, filed as 0.5)
[17] = at 50.0 µM (retest, dose inferred, filed as 5.0)

Measured: growth inhibition

COc1ccc(N2C(=O)CC(Cl)C2=O)cc1 (stereo not drawn)
inactive: [1]; at 1.2 µM -10% | [1]; at 3.7 µM -9% | [1]; at 11.0 µM 10% | [2]; at 1.2 µM -1% | [2]; at 3.7 µM 10% | [2]; at 11.0 µM 16% | [3]; at 1.2 µM -9% | [3]; at 3.7 µM -18% | [3]; at 11.0 µM 22% | [3]; at 33.0 µM 66% | [4]; at 1.2 µM -16% | [4]; at 3.7 µM -11% | [4]; [16] -128% | [4]; at 11.0 µM 15% | [5]; at 1.2 µM -7% | [5]; at 3.7 µM -5% | [5]; [16] -44% | [5]; at 11.0 µM -6% | [5]; at 33.0 µM 64% | [5]; [17] 36% | [6]; at 1.2 µM -6% | [6]; at 3.7 µM 1% | [6]; at 11.0 µM 13% | [7]; [16] -56% | [7]; [17] 59% | [8]; at 1.2 µM -12% | [8]; at 3.7 µM -12% | [8]; at 11.0 µM -12% | [8]; at 33.0 µM 0% | [9]; [16] -60% | [9]; [17] 8% | [10]; at 1.2 µM -15% | [10]; at 3.7 µM -8% | [10]; [16] -75% | [10]; at 11.0 µM 1% | [10]; [17] 69% | [11]; at 1.2 µM -4% | [11]; at 3.7 µM -1% | [11]; at 11.0 µM 37% | [12]; at 1.2 µM -14% | [12]; at 3.7 µM -10% | [12]; at 11.0 µM -10% | [12]; at 33.0 µM 40% | [13]; at 1.2 µM -3% | [13]; at 3.7 µM 0% | [13]; at 11.0 µM 24% | [14]; [16] -137% | [14]; [17] 32% | [15]; at 1.2 µM -12% | [15]; at 3.7 µM -10% | [15]; at 11.0 µM 1% | [15]; at 33.0 µM 38%
active: [1]; at 33.0 µM 80% | [1]; at 100.0 µM 99% | [2]; at 33.0 µM 70% | [2]; at 100.0 µM 100% | [3]; at 100.0 µM 99% | [4]; at 33.0 µM 79% | [4]; [17] 96% | [4]; at 50.0 µM 99.2% | [4]; at 100.0 µM 99% | [5]; at 50.0 µM 99.5% | [5]; at 100.0 µM 100% | [6]; at 33.0 µM 98% | [6]; at 100.0 µM 100% | [7]; at 50.0 µM 95.5% | [8]; at 100.0 µM 78% | [9]; at 50.0 µM 97% | [10]; at 33.0 µM 92% | [10]; at 50.0 µM 97.9% | [10]; at 100.0 µM 100% | [11]; at 33.0 µM 99% | [11]; at 100.0 µM 100% | [12]; at 100.0 µM 100% | [13]; at 33.0 µM 93% | [13]; at 100.0 µM 99% | [14]; at 50.0 µM 97.1% | [15]; at 100.0 µM 99%
